# Screening data from PubChem BioAssay.
# In the library only some 2.4% were active in any assay of this set; here they are far more common.
# TGFb SMAD3 inh: inhibitors of TGF-b signaling | HepG2 CAGA-GFP TGF-b/SMAD3 reporter, GFP fluorescence, 18 h; TGF-beta stimulated, 500 pg/mL final | Potency, µM (doses to about 46.1 µM), without a hit: at the top dose activity, negative = inhibition, most hits filed as inhibitors | 410,000 tested, 1.2% active; also: % is scaled to controls: 0 for no effect and ±100 for the full control effect; nearly all actives have a fitted effect of over 65% in size
#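 HEPG2 CAGA-GFP cells (1000/well, DMEM with 1% FBS) were pre-incubated 2 h at 37 degrees C, given compound by pin tool, then stimulated with TGF-beta at 500 pg/mL final for 18 h before per-cell GFP fluorescence imaging.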
# HepG2 viability: counter-screen for TGF-b inhibitors: cytotoxicity in HepG2 cells. Potency, µM (top dose mostly 46.1 µM), for inactives: at the highest dose activity change, negative = cytotoxicity, hits mostly cytotoxic. AID 588856. HepG2 CAGA-GFP viability, ATP luminescence, 18 h. 410,000 tested, 0.76% active
#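 CellTiter-Glo luminescence gave cytotoxicity after 18 hours at 37 degrees C. The cells were HepG2 CAGA-GFP in 1% FBS DMEM, stimulated with 500 pg/mL TGF-beta after compound addition. %Activity was normalised to no-cell wells (complete cell-killing) and DMSO (no toxicity), and curves were fitted and classified.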
# S2 tox: reduces viability in counter-screen for ATXN expression inhibitors | S2 cells (HEK-293 line with an ATXN2-luciferase reporter) viability, CellTiter-Fluor protease fluorescence, 24 h | Potency, µM (highest dose often 56.7 µM), hits mostly cytotoxic | 400,000 tested, 0.49% active | AID 651635; also: nearly all actives have a fitted effect of over 40% in size
# Anesthetic bind: binds horse apoferritin like a general anesthetic | P02791 | apoferritin/1-aminoanthracene competitive binding, fluorescence | Potency, µM (titrated, usually from 77.5 µM), for inactives: top-dose activity change, negative = displacement, most hits filed as inhibitors | 350,000 tested, 0.074% active; also: % is scaled to controls: 0 for no effect and ±100 for the full control effect; nearly all actives have a fitted effect of over 20% in size
# Target sequence (P02791 2-175 limits assumed): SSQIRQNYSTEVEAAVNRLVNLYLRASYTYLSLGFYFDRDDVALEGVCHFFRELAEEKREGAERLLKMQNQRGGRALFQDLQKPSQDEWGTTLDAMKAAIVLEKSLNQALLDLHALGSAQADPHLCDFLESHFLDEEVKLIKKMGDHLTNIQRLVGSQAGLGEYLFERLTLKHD
#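 Read-out: endpoint 1-AMA fluorescence, excitation 380 nm and emission 535 nm, after compounds sit 10 min at room temperature with 10 uM horse-spleen apoferritin in 50% saturated 1-AMA/PBS. Values come from four-parameter Hill fits.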
# ATXN2 expr inh: inhibitors of ATXN2 expression; HEK-293 ATXN2-luciferase reporter, luminescence, 24 h; Potency, µM (series often up to 57 µM), for inactives: at the highest dose activity change, negative = inhibition, actives largely listed as inhibitors; 360,000 tested, 0.72% active; also: % is scaled to controls: 0 for no effect and ±100 for the full control effect; nearly all actives have a fitted effect of over 55% in size
#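 ATXN2-luciferase reporter cells (luciferase flanked by upstream and downstream ATXN2 gene portions) were treated 24 h at 37 °C with compounds at up to 57 uM. SteadyGlo luminescence gave expression; GF-AFC fluorescence gave viability.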
# The depositor's hits bear a star; i = inactive; ? = inconclusive; · = no result shown; [ ] = another dose, or the depositor's remark. Calls follow the shape of the dose curve; as a rule, active = well fitted curve in the direction sought with a large enough effect; inconclusive = small, poorly fitted or top-dose-only effect, or another doubt; inactive = no such curve, though single readings can be large; an effect the other way counts as inactive or inconclusive. Potency is read from the fitted curve at half-maximal effect.
SMILES,TGFb SMAD3 inh,HepG2 viability,S2 tox,Anesthetic bind,ATXN2 expr inh
CC(C)(C)OC(=O)[C@H](Cc1ccccc1)NC(=O)c1[nH]cnc1C(=O)Nc1ccccc1F,?,11µM*,18µM*,·,?
CCOc1ccc(C(C)=O)cc1CSC(=N)N,5%,-5%,i,-1%,5%
CCc1ccc(NC(=O)c2cc(S(=O)(=O)N3CCCC3)ccc2F)cc1,11%,-25%,?,0%,-6%
O=C(CCc1ccccc1O)N/N=C/c1ccc(Sc2cccc3cccnc23)o1,14µM*,-59%,?,-15%,-26%
COc1ccc(NC(=O)N(C)[C@H]2C[C@H]3c4[nH]c5ccc(-c6cccc(C)c6)cc5c4CCN3C[C@H]2[C@H](C)O)cc1,?,-121%,·,·,25µM*
Cc1cc(C)cc(OCC(=O)N2CCCCCC2)c1,-4%,0%,i,?,-1%
CCOC(=O)c1c(S(=O)(=O)N2CCCCC2C)c(C)n(C)c1C (stereo not given),16%,-1%,i,-5%,·
Cc1cc(C(=O)N2CCOc3ccc(CN4CCC(Oc5cccnc5)CC4)cc3C2)c(C)o1,·,·,i,·,·
O=c1cc(-c2ccccc2Cl)oc2c(Br)ccc(O)c12,-18%,4%,i,?,38%
CCOc1ccc(NCc2cccn2-c2nnc(N3CCC(C(=O)NCCCN4CCCCC4C)CC3)s2)cc1 (stereo not given),-23%,20µM*,i,4%,·
COc1cc(CN2CCC(C(=O)NC(c3ccc(-c4ccccc4)cc3)c3cnccn3)CC2)cc(OC)c1 (stereo not given),?,22µM*,?,·,?
CCC[C@@]1(CCc2ccccc2)CC(O)=C([C@H](CC)c2cccc(NS(=O)(=O)c3ccc(C(F)(F)F)cn3)c2)C(=O)O1,·,·,i,·,·
Cc1ccc(S(=O)(=O)N2CC3(O)CN(C(=O)OC(C)C)N(C(=O)OC(C)C)CC3(OC(=O)NCC3CCCCC3)C2)cc1 (stereo not given),?,-26%,14µM*,·,?
COc1cc(C(O)CO)ccc1OS(=O)(=O)O (stereo not given),-15%,-4%,i,·,-7%
CCOc1ccc(-c2ccc(/C=C3/C(=N)N4C(C)=CSC4=NC3=O)o2)c([N+](=O)[O-])c1,-29%,-6%,?,-8%,-10%
CC(C)CC(=O)c1c[nH]c(C(=O)NCc2ccc(F)cc2)c1,14%,8%,i,21%,·
CCC(NC(=O)Nc1nnc(C(F)(F)F)s1)(C(F)(F)F)C(F)(F)F,?,-40%,·,?,8.9µM*
COc1cc(/C=C/C(=O)O[C@H]2CC[C@]34C[C@]35CC[C@]3(C)[C@@H]([C@H](C)CCC=C(C)C)CC[C@@]3(C)[C@@H]5CC[C@H]4C2(C)C)ccc1O,·,·,i,·,7%
COc1cccc(NC(=O)CC(=O)c2ccc([N+](=O)[O-])cc2)c1,?,-12%,i,-1%,·
CCOC(=O)C1=C(N)Oc2cc(O)ccc2C1c1cccc(Cl)c1 (stereo not given),20µM*,3%,i,13%,-15%
N#CCc1ccc(NC(=O)c2ccc(S(=O)(=O)N3CCOCC3)cc2)cc1,3%,22%,i,-2%,7%
COc1ccc2nc(NC(=O)c3ccoc3C)sc2c1,?,7.9µM*,?,-1%,?
NC(=O)c1ccc(Nc2nc(C(N)COCc3ccccc3)cs2)cc1 (stereo not given),3%,-4%,i,·,4%
C#CCOCCOCCOCCNc1nc(N2CCN(C(=O)CCCCCCCCCCNC(=O)[C@H]([C@@H](C)CC)n3cc(CCCCCN)nn3)CC2)nc(N2CCN(C(=O)CCCCCCCCCCNC(=O)[C@H](CCCCN)n3cc(CCCC(=O)O)nn3)CC2)n1,7.1µM*,-68%,?,·,?
Cc1cccc(-c2[nH]ncc2-c2ccc3ncccc3n2)n1,·,·,·,·,6%
SMILES,TGFb SMAD3 inh,HepG2 viability,S2 tox,Anesthetic bind,ATXN2 expr inh
COc1ccc(-c2cccc(CCC(=O)N3CCN(c4cc(C)ccc4C)CC3)c2)cc1,?,-11%,i,·,-11%
Cc1onc(-c2ccccc2)c1C(=O)OCCOc1ccc([N+](=O)[O-])cc1[N+](=O)[O-],14µM*,-30%,i,1%,-34%
CCCCc1c(-c2ccccc2OC)ncn1CCc1ccccc1OC,·,·,32µM*,·,?
COc1ccccc1-n1cc(C(=O)NCCN2Cc3ccccc3OC(c3ccsc3)C2)cn1 (stereo not given),·,·,i,·,·
CCOc1ccccc1C1CC(=O)NC(C)=C1C(=O)OC1CCCCCC1 (stereo not given),?,16µM*,i,2%,-3%
CCOC(=O)CSC1=NC(=O)/C(=C/c2ccc(OC)cc2)S1,?,-41%,7.9µM*,-9%,7.1µM*
C=CCC[C@H](Cc1ccc(F)cc1)C(=O)OC[C@H](Cc1c[nH]c2ccccc12)NC(=O)[C@H](CC=C)CC(=O)N(CCO)Cc1ccccc1,?,-27%,32µM*,·,?
O=C1OC(CC(=O)N(Cc2nnc(-c3ccc(Cl)cc3)o2)C2CC2)c2ccccc21 (stereo not given),8%,11%,i,·,2%
CC(=O)c1sc(NC(=O)C2(F)C(F)(F)C(F)(F)C(F)(F)C(F)(F)C2(F)F)nc1C,2.8µM*,-46%,?,?,6.3µM*
O=C(CSc1cccc2cccnc12)Nc1ccc(S(=O)(=O)N2CCOCC2)cc1,?,-175%,11µM*,-17%,13µM*
COc1ccccc1NC(=O)NC1(C(=O)N2CCCCC2)CCCCC1,-6%,-3%,i,-5%,-10%
Cc1ccc(NC(=O)Cn2c(/C=C/c3ccccc3)nc3ccccc32)cc1C,-1%,-29%,i,-9%,-20%
COCc1c(C(=O)N2CCN(C3CCCC3)CC2)cnn1-c1nccc(-c2cccs2)n1,·,·,i,·,·
Cn1c(=O)c2c(nc(NCc3ccco3)n2C/C=C/c2ccccc2)n(C)c1=O,4µM*,-32%,?,-12%,?
O=C(CS(=O)c1ccccc1[N+](=O)[O-])Oc1ccc(Br)cc1 (stereo not given),-13%,-15%,i,?,-1%
O=C1C2C3C=CC(CO)(O3)C2C(=O)N1c1ccccc1-c1ccccc1 (stereo not given),13µM*,13µM*,?,-21%,?
CC1(C)CC(NC(=O)COc2ccc(Cl)cc2Cl)CC(C)(C)N1,10%,-2%,i,-5%,-9%
COC(=O)C1=C2N(Cc3ccccc3)C(C)=C(C(=O)OC)C(c3ccccc3)N2C(=O)[C@](O)(C(=O)OC)C1 (stereo not given in full),·,·,·,-6%[15.3 µM],·
